Measured values published in PubChem BioAssay (Tox21).
“And” between values parts separate entries of the source, which are not always exact repeats. Equal values may be shown once. Results filed as inconclusive are left out. Where a call stands in place of a potency, no number is given. Some structures have more than one record in an assay (separate samples or runs), and their calls can disagree. The source made the active and inactive calls. Unless noted, calls follow the shape of the dose curve; as a rule, active = well fitted curve in the direction sought with a large enough effect in the repeat runs; inconclusive = weak or mixed curves; inactive = no such curve, though single readings can be large; an effect the other way counts as inactive or inconclusive.

What was measured:
[1] = qHTS assay to identify small molecule agonists of the estrogen receptor alpha (ER-alpha) signaling pathway in the presence of an antagonist - cell viability counter screen (AID 1259386);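 also: series mostly up to about 92 µM; cells exposed to compounds for 22 h at 37 °C before the viability read; nearly all actives have a fitted effect of over 30% in size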
Outline: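 Cytotoxicity was measured in parallel with the ERE-luciferase agonist screen, in the same wells. The cells were VM7Luc4E2, which endogenously express ER-alpha, and treatment was with compounds plus 10.0nM ICI-182,780 for 22hr.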

[2] = target: Progesterone receptor (Homo sapiens) (UniProt P06401); assay: qHTS assay to identify small molecule agonists of the progesterone receptor (PR) signaling pathway (AID 1346784; calls by dose curve; also: nearly all actives have a fitted effect of over 30% in size)
Progesterone receptor (Homo sapiens), sequence (P06401 whole entry, looked up): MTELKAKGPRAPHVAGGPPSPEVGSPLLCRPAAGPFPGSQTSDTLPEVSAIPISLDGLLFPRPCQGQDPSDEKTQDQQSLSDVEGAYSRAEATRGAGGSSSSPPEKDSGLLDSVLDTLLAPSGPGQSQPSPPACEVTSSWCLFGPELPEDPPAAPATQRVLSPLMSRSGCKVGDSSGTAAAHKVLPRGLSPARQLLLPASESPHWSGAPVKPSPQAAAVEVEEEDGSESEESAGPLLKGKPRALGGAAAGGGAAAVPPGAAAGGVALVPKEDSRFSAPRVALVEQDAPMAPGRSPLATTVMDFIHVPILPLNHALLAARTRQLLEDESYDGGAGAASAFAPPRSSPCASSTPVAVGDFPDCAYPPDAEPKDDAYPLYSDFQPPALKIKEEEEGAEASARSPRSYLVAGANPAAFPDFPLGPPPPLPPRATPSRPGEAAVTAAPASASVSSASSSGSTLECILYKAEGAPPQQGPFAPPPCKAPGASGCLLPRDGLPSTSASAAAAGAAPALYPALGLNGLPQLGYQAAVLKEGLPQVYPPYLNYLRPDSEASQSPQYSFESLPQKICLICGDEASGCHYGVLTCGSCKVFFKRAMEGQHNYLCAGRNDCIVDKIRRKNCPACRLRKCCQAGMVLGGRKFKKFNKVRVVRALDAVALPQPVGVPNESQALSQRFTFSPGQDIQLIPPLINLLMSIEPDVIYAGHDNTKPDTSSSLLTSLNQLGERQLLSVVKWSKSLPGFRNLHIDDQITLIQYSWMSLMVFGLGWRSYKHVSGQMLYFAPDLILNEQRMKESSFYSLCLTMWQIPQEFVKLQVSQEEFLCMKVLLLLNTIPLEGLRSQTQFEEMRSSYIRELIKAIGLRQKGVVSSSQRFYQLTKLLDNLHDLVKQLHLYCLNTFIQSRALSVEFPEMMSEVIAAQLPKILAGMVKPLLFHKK
Outline: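 HEK 293T PR-UAS-bla reporter cells, 2% charcoal-stripped FBS; 6 hr settle at 37C/5% CO2, compound (DMSO) 16 hr, LiveBLAzer B/G FRET substrate 2 hr RT, fluorescence intensity read.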

[3] = target: Progesterone receptor (Homo sapiens) (UniProt P06401); assay: qHTS assay to identify small molecule antagonists of the progesterone receptor (PR) signaling pathway (AID 1346795; active = well fitted inhibition curve with a large enough effect in the signal ratio in the repeat runs, not every such curve was filed as active; the % refers to the signal ratio; also: potency is read from the fitted curve at half-maximal effect)
Outline: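 Beta-lactamase reporter, HEK293T PR-UAS-bla line; 2% charcoal-stripped FBS; 6 hr pre-incubation, 37C/5% CO2. Compound + R5020 1 nM final, 16 hr. LiveBLAzer B/G FRET substrate, 2 hr RT; fluorescence intensity read.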

[4] = qHTS assay to identify small molecule antagonists of the progesterone receptor (PR) signaling pathway - cell viability counter screen (AID 1346798); also: series mostly up to about 92 µM; nearly all actives have a fitted effect of over 50% in size
Outline: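 Luminescence readout (CellTiter-Glo, 30 min, RT) of viability in PR-UAS-bla HEK293T cells exposed to compound and R5020 agonist for 16 hr at 37C, 5% CO2; run in the same wells as the beta-lactamase reporter read.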

[5] = qHTS assay to identify small molecule agonists of the progesterone receptor (PR) signaling pathway - cell viability counter screen (AID 1346799; calls by dose curve; also: nearly all actives have a fitted effect of over 45% in size)
Outline: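 HEK293T PR-UAS-bla, 3,000 cells/well, 2% charcoal-stripped FBS; 6 h settle, compound 16 h at 37C/5% CO2; LiveBLAzer 2 h RT, then CellTiter-Glo 30 min RT, luminescence read.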

[6] = qHTS assay to identify small molecule antagonists of the TGF-beta/Smad signaling pathway - cell viability counter screen (AID 1346824); also: nearly all actives have a fitted effect of over 50% in size
Outline: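 Cytotoxicity counter-screen run in the same wells as the beta-lactamase Smad reporter read: CellTiter-Glo luminescence after 30 min at room temperature. HEK 293T SBE-bla cells had 5 hr compound exposure at 37 C with TGF-beta1 (0.25 ng/mL stock).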

[7] = qHTS assay to identify small molecule agonists of the TGF-beta/Smad signaling pathway - cell viability counter screen (AID 1346829); also: top concentration of the series differs between compounds; nearly all actives have a fitted effect of over 45% in size
Outline: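 HEK 293T SBE-bla line, 5 hr compound exposure at 37 C, multiplexed CellTiter-Glo viability read by luminescence.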

[8] = qHTS assay to identify small molecule agonists of the TGF-beta/Smad signaling pathway (AID 1346859; active = well fitted activation curve with a large enough effect in the signal ratio in the repeat runs, not every such curve was filed as active; the % refers to the signal ratio; also: series mostly up to about 77 µM)
Outline: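 Read-out: fluorescence at 460 and 530 nm (405 nm excitation) after a 2 hr room-temperature incubation with beta-lactamase FRET substrate. SBE-bla HEK 293T cells had been treated with test compounds for 5 hr at 37 C.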

[9] = target: Thyrotropin-releasing hormone receptor (Homo sapiens) (UniProt P34981); assay: qHTS assay to identify small molecule antagonists of the thyrotropin-releasing hormone receptor (TRHR) signaling pathway (AID 1346877; active = well fitted inhibition curve with a large enough effect in the repeat runs, not every such curve was filed as active; also: series mostly up to about 51 µM)
Thyrotropin-releasing hormone receptor (Homo sapiens), sequence (P34981 whole entry, looked up): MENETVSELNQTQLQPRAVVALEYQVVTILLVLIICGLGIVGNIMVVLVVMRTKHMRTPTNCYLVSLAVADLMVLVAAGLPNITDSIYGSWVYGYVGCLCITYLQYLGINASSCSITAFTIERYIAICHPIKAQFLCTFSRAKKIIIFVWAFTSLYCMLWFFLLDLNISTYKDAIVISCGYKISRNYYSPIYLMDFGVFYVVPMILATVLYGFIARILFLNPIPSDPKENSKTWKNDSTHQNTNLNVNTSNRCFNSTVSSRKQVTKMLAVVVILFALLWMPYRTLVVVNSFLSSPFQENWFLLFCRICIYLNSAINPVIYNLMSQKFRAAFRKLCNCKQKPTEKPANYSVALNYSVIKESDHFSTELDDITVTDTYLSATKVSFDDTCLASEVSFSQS
Outline: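 Antagonism is measured as suppression of the calcium response to 1 nM TRH in TRHR-HEK293 cells that have been dye-loaded for 2 h at 37 °C after overnight plating. Each compound is tested at 15 concentrations in triplicate.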

[10] = target: Thyrotropin-releasing hormone receptor (Homo sapiens) (UniProt P34981); assay: qHTS assay to identify small molecule agonists of the thyrotropin-releasing hormone receptor (TRHR) signaling pathway (AID 1346891; calls by dose curve;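 also: HEK293 cells expressing TRHR with calcium dye readout; series mostly up to about 58 µM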)
Outline: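 HEK293/TRHR cells, 1500 per well, 18 h 37 °C; Ca dye 2 h 37 °C; pin-tool compound addition (agonist mode); kinetic fluorescence 3 min, 1 s reads; 15 concentrations, triplicate.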

[11] = Human pregnane X receptor (PXR) small molecule agonists, qHTS cell viability counter screen (AID 1346977); also: nearly all actives have a fitted effect of over 50% in size
Outline: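 Fluorescence read-out (CellTiter-Fluor) of viability in PXR-Luc HepG2 cells, multiplexed with the luciferase agonist read. Compounds in DMSO added after 5hr plating; 24hr total exposure at 37C, 5% CO2.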

[12] = Caspase-3/7 induction in HepG2 cells by small molecules, qHTS assay (AID 1346978); also: nearly all actives have a fitted effect of over 15% in size
Outline: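 Caspase-3/7 induction was measured by Caspase-Glo 3/7 luminescence (30 min, room temperature) after a 17 hr compound exposure of wild-type HepG2 cells seeded at 2,000 per well and pre-incubated 5 hr.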

[13] = Caspase-3/7 induction in CHO-K1 cells by small molecules, qHTS cell viability counter screen (AID 1346979); also: nearly all actives have a fitted effect of over 35% in size
Outline: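 CHO-K1 wt, 1,500 cells/well; 5hr pre-incubation 37C/5% CO2; compound pin transfer (DMSO); 16hr exposure; CellTiter-Fluor added, 1hr, fluorescence read.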

[14] = Caspase-3/7 induction in CHO-K1 cells by small molecules, qHTS assay (AID 1346980); also: nearly all actives have a fitted effect of over 15% in size
Outline: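 Luminescent Caspase-Glo 3/7 read (30min, room temperature) quantified apoptosis induction. Cells were wild-type CHO-K1, treated with compound for 17hr at 37 C and 5% CO2.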

[15] = Caspase-3/7 induction in HepG2 cells by small molecules, qHTS cell viability counter screen (AID 1346981); also: series mostly up to about 92 µM; nearly all actives have a fitted effect of over 30% in size
Outline: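 Cell viability is measured as a cytotoxicity counter screen alongside the Caspase-Glo 3/7 readout in identical wells. Wild-type HepG2 cells are treated with test compounds for 16 hr at 37 C before CellTiter-Fluor addition and a 1-hr incubation.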

[16] = target: Nuclear receptor subfamily 1 group I member 2 (Homo sapiens) (UniProt O75469); assay: Human pregnane X receptor (PXR) small molecule agonists, qHTS assay (AID 1346982); also: nearly all actives have a fitted effect of over 35% in size; also: potency is read from the fitted curve at half-maximal effect
Nuclear receptor subfamily 1 group I member 2 (Homo sapiens), sequence (O75469 whole entry, looked up): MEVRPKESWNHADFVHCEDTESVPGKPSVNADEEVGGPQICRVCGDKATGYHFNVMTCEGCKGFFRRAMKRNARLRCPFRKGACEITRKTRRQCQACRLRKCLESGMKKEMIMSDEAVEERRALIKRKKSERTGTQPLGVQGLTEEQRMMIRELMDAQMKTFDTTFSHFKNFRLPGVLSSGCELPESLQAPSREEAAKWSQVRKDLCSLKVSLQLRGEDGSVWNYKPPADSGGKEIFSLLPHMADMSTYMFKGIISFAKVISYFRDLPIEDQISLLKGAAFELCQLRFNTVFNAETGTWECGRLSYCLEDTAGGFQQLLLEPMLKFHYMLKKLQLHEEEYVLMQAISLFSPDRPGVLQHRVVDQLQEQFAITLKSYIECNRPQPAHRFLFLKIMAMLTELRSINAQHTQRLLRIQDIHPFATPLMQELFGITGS
Outline: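 Cells: HepG2 stably carrying PXR-Luc. Medium held 5% charcoal-stripped FBS. Compounds in DMSO added after 5 hr plating, incubated 24 hr, then luminescence quantified with ONE-Glo.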

[17] = target: Acetylcholinesterase (Homo sapiens) (UniProt P22303); assay: Acetylcholinesterase (AChE) small molecule antagonists: colormetric cell-based qHTS assay (AID 1347395; calls by dose curve; also: nearly all actives have a fitted effect of over 30% in size; also: potency is read from the fitted curve at half-maximal effect)
Acetylcholinesterase (Homo sapiens), sequence (P22303 whole entry, looked up): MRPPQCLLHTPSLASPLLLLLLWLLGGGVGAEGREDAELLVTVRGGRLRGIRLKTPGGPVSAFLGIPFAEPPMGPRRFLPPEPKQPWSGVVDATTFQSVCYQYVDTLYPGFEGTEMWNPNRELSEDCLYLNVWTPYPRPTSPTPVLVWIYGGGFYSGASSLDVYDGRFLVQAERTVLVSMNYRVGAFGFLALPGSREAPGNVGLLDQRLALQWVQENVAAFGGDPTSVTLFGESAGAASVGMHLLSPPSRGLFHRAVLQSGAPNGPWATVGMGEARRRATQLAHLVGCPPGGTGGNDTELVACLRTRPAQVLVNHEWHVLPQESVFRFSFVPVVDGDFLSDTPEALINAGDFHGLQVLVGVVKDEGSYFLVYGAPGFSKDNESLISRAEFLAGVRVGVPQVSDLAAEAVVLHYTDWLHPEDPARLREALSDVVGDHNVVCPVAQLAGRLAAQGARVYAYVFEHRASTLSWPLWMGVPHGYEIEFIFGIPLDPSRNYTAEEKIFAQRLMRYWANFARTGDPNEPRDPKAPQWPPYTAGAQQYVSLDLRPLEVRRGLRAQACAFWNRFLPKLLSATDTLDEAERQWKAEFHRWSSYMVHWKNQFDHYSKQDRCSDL
Outline: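 SH-SY5Y cells; cpd 30 min 37 C; + DTNB/acetylthiocholine, 90 min 37 C; colorimetric thiocholine read; qHTS.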

[18] = target: Nuclear receptor subfamily 1 group I member 2 (Rattus norvegicus) (UniProt Q9R1A7); assay: Rat pregnane X receptor (rPXR) activation by small molecules, qHTS assay (AID 1346983); conditions: rPXR luciferase reporter cells, One-Glo luminescence, 24 h; max activation: stronger effect = higher value; also: nearly all actives have a fitted effect of over 20% in size
Nuclear receptor subfamily 1 group I member 2 (Rattus norvegicus), sequence (Q9R1A7 whole entry, looked up): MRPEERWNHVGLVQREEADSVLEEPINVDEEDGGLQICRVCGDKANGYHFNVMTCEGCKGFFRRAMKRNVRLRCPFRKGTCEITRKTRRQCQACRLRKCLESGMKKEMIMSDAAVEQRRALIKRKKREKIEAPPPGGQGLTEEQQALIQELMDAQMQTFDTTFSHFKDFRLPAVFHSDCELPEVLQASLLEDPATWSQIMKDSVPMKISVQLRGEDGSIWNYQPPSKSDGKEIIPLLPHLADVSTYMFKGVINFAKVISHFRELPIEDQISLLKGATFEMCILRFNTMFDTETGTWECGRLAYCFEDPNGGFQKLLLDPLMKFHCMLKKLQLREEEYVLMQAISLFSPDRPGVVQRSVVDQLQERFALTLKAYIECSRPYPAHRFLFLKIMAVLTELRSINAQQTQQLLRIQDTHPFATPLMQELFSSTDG
Outline: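 Luminescent readout (One-Glo luciferase, 30 min room temperature) followed 24 hr compound treatment at 37 C of rPXR cells plated 2,000 per well and preincubated 5hr; qHTS format with compounds delivered in DMSO.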

[19] = target: Nuclear receptor subfamily 1 group I member 2 (Homo sapiens) (UniProt O75469); assay: CYP3A4 induction through human pregnane X receptor (PXR) by small molecules, qHTS assay (AID 1346984); also: nearly all actives have a fitted effect of over 40% in size; also: potency is read from the fitted curve at half-maximal effect
Outline: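 Quantitative HTS in DPX-2 cells, i.e. HepG2 transfected with PXR response element and CYP3A4-promoter luciferase. Compounds in DMSO incubated 24hr at 37C; then P450-Glo CYP3A4 substrate, 3uM final, 3hr; One-Glo luminescence.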

[20] = target: Nuclear receptor subfamily 1 group I member 2 (Homo sapiens) (UniProt O75469); assay: Human pregnane X receptor (PXR) activation by small molecules, qHTS assay (AID 1346985); also: nearly all actives have a fitted effect of over 40% in size
Outline: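 DPX-2 cells (HepG2 co-transfected with a PXR response element and a CYP3A4-promoter luciferase construct) were seeded at 2,000 per well, rested 5 hr at 37C, then exposed to DMSO-dissolved compounds for 24 hr. Activation was read as luciferase luminescence.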

Compound | Potency [1] | Potency [2] | Potency [3] | Potency [4] | outcome [5] | Potency [6] | Potency [7] | outcome [8] | outcome [9] | outcome [10] | Potency [11] | outcome [12] | Potency [13] | outcome [14] | Potency [15] | Potency [16] | Potency [17] | max activation [18] | Potency [19] | Potency [20]
CN(C)CCC#N | inactive | inactive | inactive | inactive | inactive | inactive | inactive | inactive | inactive | inactive | inactive | inactive | inactive | inactive | inactive | inactive | inactive |  |  | 
CCNc1nc(Cl)nc(NC(C)C)n1 | inactive | inactive | inactive | inactive | inactive | inactive | inactive | inactive | inactive | inactive | inactive | inactive | inactive | inactive | inactive | 67.8 µM (active) and 61.1 µM (active) | inactive |  |  | 
OCCCCO | inactive | inactive | inactive | inactive | inactive | inactive | inactive | inactive | inactive | inactive | inactive | inactive | inactive | inactive | inactive |  |  |  |  | 
CNC(=O)O/N=C/C(C)(C)S(C)(=O)=O | inactive | inactive | inactive | inactive | inactive | inactive | inactive | inactive | inactive | inactive | inactive | inactive | inactive | inactive | inactive | inactive |  |  |  | 
CC(C)CCCCCCOC(=O)c1ccccc1C(=O)OCCCCCCC(C)C | inactive | inactive | inactive | inactive | inactive | inactive | inactive | inactive | inactive | inactive | inactive | inactive | inactive | inactive | inactive | inactive | inactive |  |  | 
ClCCOCCCl | inactive | inactive | inactive | inactive | inactive | inactive | inactive | inactive | inactive | inactive | inactive | inactive | inactive | inactive | inactive | inactive | inactive |  |  | 
COP(=S)(OC)Oc1ccc(SC)c(C)c1 | inactive | inactive | 13.5 µM (active) | inactive | inactive | inactive | inactive | inactive | inactive | inactive | inactive | inactive | inactive | inactive | inactive | 60.4 µM (active) and 37.6 µM (active) | inactive | 1.15% (inactive) | inactive | inactive
O=C(O)C(Br)Br | inactive | inactive | inactive | inactive | inactive | inactive | inactive | inactive | inactive | inactive | inactive | inactive | inactive | inactive | inactive | inactive | inactive |  |  | 
Cc1ccc(O)c(C)c1 | inactive | inactive | inactive | inactive | inactive | inactive | inactive | inactive | inactive | inactive | inactive | inactive | inactive | inactive | inactive | inactive | inactive |  |  | 
CCCCC(CC)C(=O)Cl (stereo not drawn) | inactive | inactive | inactive | inactive | inactive | inactive | inactive | inactive | inactive | inactive | inactive | inactive | inactive | inactive | inactive | inactive | inactive |  |  | 
CCOc1ccc(N)cc1 | inactive | inactive | inactive | inactive | inactive | inactive | inactive | inactive | inactive | inactive | inactive | inactive | inactive | inactive | inactive | inactive | inactive |  |  | 
CNc1cnn(-c2cccc(C(F)(F)F)c2)c(=O)c1Cl | inactive | inactive | inactive | inactive | inactive | inactive | inactive | inactive | inactive | inactive | inactive | inactive | inactive | inactive | inactive | 46.8 µM (active) and 34.4 µM (active) | inactive |  |  | 
Nc1cc(Cl)cc(Cl)c1 | inactive | inactive | inactive | inactive | inactive | inactive | inactive | inactive | inactive | inactive | inactive | inactive | inactive | inactive | inactive | inactive | inactive |  |  | 
FC(F)(F)c1ccc(Cl)cc1 | inactive | inactive | inactive | inactive | inactive | inactive | inactive | inactive | inactive | inactive | inactive | inactive | inactive | inactive | inactive | inactive | inactive |  |  | 
CNC(=O)Oc1cccc2ccccc12 | inactive | inactive | 27.1 µM (active) and 30.6 µM (active) | inactive | inactive | inactive | inactive | inactive | inactive | inactive | inactive | inactive | inactive | inactive | inactive | 68 µM (active) and inactive | 2.22 µM (active) and inactive | -0.0164% (inactive) | 3.16 µM (active) | inactive
CN1C(=O)CCS(=O)(=O)C1c1ccc(Cl)cc1 (stereo not drawn) | inactive | inactive | inactive | inactive | inactive | inactive | inactive | inactive |  |  | inactive | inactive | inactive | inactive | inactive | inactive | inactive |  |  | 
